An excerpt weighted towards active compounds, which were near 3.6% of everything screened.
HSF-1 act = HSF-1 activators, primary screen, NIH3T3-HGL cells, MG132 stress, luminescence, single point; NIH3T3-HGL HSF-1 luciferase reporter, 8 h; 100% = twice DMSO control signal; activation, % at 9 µM; 300,000 tested, 1.7% active; AID 504408, 2011;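 active means mean replicate activation of at least 50% with a set share of replicates each reaching 50%; inconclusive means only one of those two conditions met; inactive means mean below 50% and too few replicates reaching it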;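 further: 0% = median of the neutral control wells and 100% = twice that signal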
LMP1 NFkB inh = EBV LMP1-driven NF-kappaB luciferase reporter inhibitors, primary screen, cell-based, luminescence, single point. 350,000 tested, 0.69% active. LMP1-induced NF-kappaB luciferase reporter cells. inhibition, % at 12.5 µM; in the data active means inhibition above about 41%; inconclusive means no clear call, values can overlap the other calls;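 further: 0% = neutral control wells and 100% = reference inhibitor control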
TWEAK Fn14 block = inhibitors of TWEAK-Fn14 signaling, primary screen, luciferase reporter cells, uHTS | inhibition, % at 10 µM | TWEAK-stimulated Fn14 reporter cells, luciferase luminescence, 8 h | AID 1159606, 2016 | 360,000 tested, 2% active; in the data active means inhibition above about 50%
TROY NFkB inh = inhibitors of TROY-driven NF-kB signaling, primary screen, Q293 LMP1-TROYcd cells, NF-kB luciferase, uHTS. Q293 LMP1-TROYcd NF-kB luciferase reporter, 4 h. inhibition, % at 10 µM. 360,000 tested, 0.98% active;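 active means compounds whose plate-normalised and pattern-corrected inhibition of the luciferase reporter signal at the single screening dose is 50% or more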
HSF1 inh = HSF1 inhibitors in luciferase reporter cells, primary screen, cell-based, NIH3T3, luminescence; activity change, negative = inhibition, % at 7.5 µM (by protocol); 300,000 tested, 0.77% active; NIH3T3-HGL HSE-luciferase, MG132-induced, luminescence 8 h; stronger effect = lower value;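 active means more than half of replicate wells show activity change below -50%, luminescence cut by over half; inconclusive means some wells, but at most half, below -50%; inactive means no replicate well below -50%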;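 further: luciferase reports HSF-1 transcriptional activity via heat shock element; 0% = median of DMSO wells and -100% = zero luminescence signal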
LGR2 inh = inhibitors of bursicon-induced LGR2 CRE-luciferase signal, primary screen, cell-based, HEK293, CRE-luciferase reporter, bursicon stimulation | Drosophila bursicon receptor LGR2 (rickets) | bursicon-stimulated, 4 h | inhibition, % at 9.99 µM | 380,000 tested, 0.35% active | AID 720647, 2013;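 active means drop in luminescence signal, shown as inhibition above about 50% in the replicate tests, limit read from the data, passing the limit was not always enough; inconclusive means probably only some replicates passing the limit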;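 further: agonist challenge used bursicon conditioned medium at about half maximal strength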
Active calls of the source: *; u = inconclusive; x = no result shown.

SMILES	HSF-1 act	LMP1 NFkB inh	TWEAK Fn14 block	TROY NFkB inh	HSF1 inh	LGR2 inh
CCOc1ccc(N=C(C)C2=C(O)c3ccccc3C2=O)cc1	63*	-14	8	-9	27	x
COC(=O)C[C@H]1CC[C@@H]2[C@H](COc3ccc(NC(=O)Nc4cccc(C)c4)cc3C(=O)N2C)O1	x	x	x	x	x	-7
Oc1c(Cl)cc(Cl)c2cccnc12	12	5	45	63*	-10	5
CCCCn1c(SCc2nc3ccccc3s2)nc2cc(S(N)(=O)=O)ccc21	75*	-38	26	17	52	-14
COc1ccccc1C(=O)Nc1ccc2c(c1)OC[C@H](C)N(CC1CC1)C[C@H](C)[C@@H](OC)CN(C)C2=O	x	x	x	x	x	5
CC(C)(C)c1ccc(/C=C2\SC(=O)N(CCNC(=O)c3cccc(S(=O)(=O)N4CCOCC4)c3)C2=O)cc1	-70	20	93*	84*	-63*	x
O=C(COC(=O)/C=C/c1cccc([N+](=O)[O-])c1)NCc1ccco1	200*	-1	11	-9	181	1
COCCNC(=O)CCc1nnc(C2(c3ccc(Cl)cc3)CCC2)o1	-65	-6	-17	-19	-56*	10
O=C(N1CCOCC1)N1CCN(S(=O)(=O)c2ccc(Cl)cc2)C1	-2	44*	17	3	-3	10
O=C(c1ccccc1)N1CC2(C1)[C@H](c1ccccc1)[C@H](CO)N2CC1CC1	x	x	x	x	x	0
COC(=O)CCC(=O)COc1ccc(OC)cc1C#N	52*	-11	22	-65	39	-13
COC(=O)Cn1c2ccc(F)cc2c2nc(C)sc21	16	-2	7	10	2	x
COc1ccc(C#Cc2cnc3c(c2)C(=O)N([C@H](C)CO)C[C@H](C)[C@H](CN(C)C)O3)cc1	x	x	x	x	x	-1
C[C@H](CO)N1C[C@H](C)[C@@H](CN(C)Cc2ccc(C(=O)O)cc2)Oc2ncc(C3=CCCCC3)cc2C1=O	x	x	x	x	x	-4
CC(=O)c1cccc(NC(=S)NC(=O)c2ccccc2)c1	55*	-20	-4	-92	22	-50
O=C(C[C@H]1C[C@H]2c3cc(NC(=O)Cc4ccncc4)ccc3O[C@H]2[C@H](CO)O1)NCc1ccc2c(c1)OCO2	x	x	x	x	x	-13
O=C(Nc1nccs1)c1ccc(COc2ccc(Cl)cc2)o1	56*	-14	7	-25	37	x
CC(C)NC(=O)N(C)C[C@@H]1Oc2ccc(NS(=O)(=O)c3ccc(Cl)cc3)cc2C(=O)N([C@@H](C)CO)C[C@@H]1C	x	x	x	x	x	-13
CC(NC(=O)CCNS(=O)(=O)c1cccc2nsnc12)c1ccccc1 (configuration not stated)	11	0	54*	20	7	-9
CCc1cc2c(=O)c(-c3cscn3)coc2c(CN(C)C)c1O	9	4	-63	66*	3	-12
N/C(=N\OC(=O)c1ccc(F)cc1)c1nonc1N	21	8	-14	-70	26	-35
CCOc1ccc(NC(=O)c2ccc(N3CC4CC(C3)c3cccc(=O)n3C4)c(NC(=O)c3cccnc3)c2)cc1 (configuration not stated)	-12	61*	-21	-16	-6	-2
N#CC1=C(N)C(C#N)(C#N)[C@H](c2cccnc2)[C@H]2CN(C(=O)OCc3ccccc3)CC=C12	7	2	6	-20	-2	9
Cc1cc(C)nc(NS(=O)(=O)c2ccccc2)n1	8	-8	-6	-18	1	x
COCC(=O)Nc1ccc2c(c1)C(=O)N(C)C[C@@H](OC)[C@H](C)CN(C(=O)C1CCCC1)[C@H](C)CO2	x	x	x	x	x	1
SMILES	HSF-1 act	LMP1 NFkB inh	TWEAK Fn14 block	TROY NFkB inh	HSF1 inh	LGR2 inh
Cc1c[n+](CC(=O)c2ccccc2)cs1	17	-9	90*	5	24	-5
COc1cccc(-c2ccc3c(c2)[C@@H]2[C@@H](CCN2C(=O)c2ccccn2)[C@@H](CO)N3C)c1	x	x	x	x	x	-26
Cc1ccccc1-c1cnc2c(c1)C(=O)N([C@H](C)CO)C[C@H](C)[C@H](CN(C)C(=O)CN(C)C)O2	x	x	x	x	x	15
c1ccc(-c2nc(-c3ccncc3)no2)cc1	26	-20	-4	-44	15	-37
O=C(Nc1cccc(-c2ccc(F)cc2)c1)C1CCCN(C(=O)c2cscn2)C1 (configuration not stated)	-77	2	-15	0	-71*	-21
Cn1c(=O)c2[nH]c(CCCCc3nc4ccccc4[nH]3)nc2n(C)c1=O	x	-6	16	15	x	-19
CCCc1[nH]nc2c1C1(CCN(C(=O)OCc3ccccc3)CC1)C(C#N)=C(N)O2	13	-3	-3	-1	0	11
CCN(CC)c1ccc(/C=N/NC(=O)OC(C)(C)C)cc1	60*	-34	-21	-19	20	-95
CCCc1[nH]nc2c1C(c1cc(OC)cc(OC)c1)C(C#N)=C(N)O2 (configuration not stated)	14	27	-1	4	2	x
O=C1/C(=C/c2ccccc2)CCc2ccc(Cl)nc21	x	6	72*	21	x	70*
N#CCCN1CCN(C(=S)c2ccc(-c3cccc(Cl)c3)o2)CC1	u	-29	-49	-32	19	x
CCc1cc(C(=O)N(CCCOC)c2c(N)n(Cc3ccccc3)c(=O)[nH]c2=O)sc1C	-18	4	2	71*	4	18
C[C@H]1CN([C@@H](C)CO)C(=O)c2cc(NS(=O)(=O)c3cn(C)cn3)ccc2O[C@@H]1CN(C)S(=O)(=O)c1ccc(Cl)cc1	x	x	x	x	x	0
CCC(C)(C)n1nnnc1C(c1cc2cc(C)cc(C)c2[nH]c1=O)N1CCN(Cc2ccc3c(c2)OCO3)CC1 (configuration not stated)	54*	5	3	-3	21	x
C[C@H]1CN([C@@H](C)CO)C(=O)c2cc(NC(=O)NC3CCCCC3)ccc2O[C@@H]1CN(C)C(=O)Nc1ccc(F)cc1	x	x	x	x	x	0
Cc1noc(C)c1CSc1nc2ccccc2nc1NS(=O)(=O)c1ccc(Cl)cc1	11	3	18	57*	3	x
CCCC(=O)Nc1ccc2c(c1)OC[C@H](C)N(CCC(F)(F)F)C[C@H](C)[C@H](OC)CN(C)C2=O	x	x	x	x	x	-12
COc1ccccc1C(=O)O/N=C(\N)c1ccccc1Cl	70*	-28	-25	-65	24	-73
Cn1ncc(Cl)c1C(=O)NC1CCCC1	-25	53*	2	15	-5	10

Source: PubChem
